Screening results as filed in PubChem.
Only a selection was taken, and hits are over-represented in it overall.
Marburg entry inh: Marburg virus entry inhibition. Marburg virus pseudotyped entry inhibition, cell reporter. Potency, µM (highest dose often 37.8 µM), inactives show top-dose activity change, negative = inhibition, actives largely listed as inhibitors. actives 1.8% (n = 300,000). AID 540276; calls by dose curve; tested in HEK293 cells; note: potency is the fitted concentration of half-maximal effect; % is set by controls: 0 for no effect and ±100 for the full control effect
Shiga inhibitor: Shiga toxin inhibition | actives 9.2% (n = 290,000) | inhibition, % at 38.7 µM | Vero cells, Shiga toxin protein synthesis inhibition reporter; in the data active = inhibition mostly above about 28%, no sharp cut-off; inactive = mostly below about 43%; note: 0% is about no effect
Lassa entry inh: Lassa virus entry inhibition. Lassa virus pseudotype entry inhibition, cell reporter. Potency, µM (top dose mostly 37.9 µM), for inactives: at the top dose activity change, negative = inhibition, most hits filed as inhibitors. actives 1.2% (n = 300,000). AID 540256; calls by dose curve; tested in HEK293 cells; note: potency is the fitted concentration of half-maximal effect; % is set by controls: 0 for no effect and ±100 for the full control effect; nearly all actives have a fitted effect of over 50% in size
AMA1 RON2 block: disrupts binding of P. falciparum AMA1 to RON2; actives 0.2% (n = 360,000); AlphaScreen AMA1-biotinylated RON2 peptide binding; Potency, µM (doses to about 58.2 µM), inactives show at the top dose activity change, negative = inhibition, usual class: inhibitors; active = well fitted inhibition curve with a large enough effect; inconclusive = small, poorly fitted or top-dose-only effect; inactive = no such curve, though single readings can be large or run the other way;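 note: potency is the fitted concentration of half-maximal effect; 0% = vehicle wells and -100% = peptide control; nearly all actives have a fitted effect of over 45% in size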
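AMA1 (3D7) with his tag at 25 nM final met compounds first, then biotinylated RON2 peptide at 25 nM; detection used donor plus acceptor beads, 10 µg/mL apiece, read by AlphaScreen after 30 min at room temperature.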
CHX counter: counter-screen hit for Shiga toxin inhibitors, cycloheximide. AID 2314. cell reporter, cycloheximide protein synthesis inhibition counterscreen. actives 12% (n = 300,000). max response, %; in the data active = max response mostly above about 13%, no sharp cut-off; inactive = mostly below about 14%; note: read at 38.3 µM for the half of the compounds with a filed dose; 0% is about no effect
* hit, by the source's call; ? = inconclusive; / = not tested or not shown; + = active, no number; [ ] = remark or other dose.

SMILES	Marburg entry inh	Shiga inhibitor	Lassa entry inh	AMA1 RON2 block	CHX counter
COc1cccc(-c2oc3c(c2C(=O)OCCN2CCCCC2)C(O)CCC3)c1 (stereo not given)	/	/	/	-10%	/
CCOc1cc(CNC(=O)C(NS(=O)(=O)c2cccs2)C(C)C)cc(OCC)c1OCC (stereo not given)	/	/	3%[46.1 µM]	/	/
Cc1ccccc1CC(=O)Nc1ccc2c(c1)CCC2	?	9	?	-2%	13
C=CCCC(=O)Nc1nc(C)c(-c2csc(Nc3ccc(Cl)cc3Cl)n2)s1	/	14	/	14%	3
O=C(CSCc1ccccc1)N1CCN(c2ccccc2)CC1	?	+	16%	4%	47*
COCCCNC(=O)C[C@H]1C[C@H](C(=O)N(C(C)C)C(C)C)[C@@]2(C)c3[nH]c4cc(CCC(=O)N(C)C)ccc4c3CCN2C1=O	1%	/	/	11%	/
CCOC(=O)C1=C(C)C(c2ccc(OC)cc2)NC(=S)N1 (stereo not given)	-8%	17	5%	14%	5
Oc1c(CN2CCCCC2)cc(Br)c2cccnc12	0%	-8	/	-68%	-2
COc1cc(/C=N/NC(=O)c2ccc3c(c2)OCCO3)cc(Br)c1O	/	41*	/	4%	32*
Cc1ccc(SC[C@H](c2ccccc2)N2CCN(CC(C)C)CCC2=O)cc1	/	11	/	6%	19
CC(=O)O[C@@H]1C(CO[Si](C)(C)C(C)(C)C)=C(Br)C(=O)[C@@H]2O[C@]12C	-10%[14.2 µM]	/	/	/	/
COC(=O)C1=C(Nc2ccccc2NC(=O)c2ccccc2C(=O)O)CSC1	/	103*	/	38%	56*
O=C(C1CCCCC1)N1CCN(S(=O)(=O)c2ccc(Br)cc2)CC1	?	23	18µM*	14%	-3
CCOc1ccc(OCc2cccc(C(=O)O)c2)cc1	?	41	?	0%	18*
COc1ccc(/C=C/C(=O)NC(=S)N2CCN(c3ccccc3OC)CC2)cc1	?	22	26%[46.1 µM]	84%	20*
O=C1C=C(O)C[C@H](c2cccs2)C1	21%	/	/	/	/
COc1ccc(OC)c(C2=NNC(=NCc3ccc4c(c3)OCO4)SC2)c1	-21%[46.1 µM]	-7	?	42%	-2
Cc1ccc(C(=O)Nc2nc(=O)n(C(=O)C3CC3)s2)cc1	6%	20	9%	-8%	16*
Cc1ccc(C(=O)N/C(=C\c2ccccc2)C(=O)OCc2ccccc2)cc1	-6%	71*	-8%	-7%	45*
Cc1ccc(-n2c(C)nc3oc4ccccc4c(=O)c3c2=O)cc1	?	121*	?	-24%	47*
COc1cccc(CN2CC(C(=O)N3CCCCCCC3)CCC2=O)c1 (stereo not given)	/	5	/	-7%	1
CC(=O)c1sc(NC(=O)c2ccc(C)c(C)c2)nc1C	/	47*	/	-9%	47*
CCC1=Nc2ccccc2NC2=C1C(=O)CCC2	15%[46.1 µM]	77*	16%	-20%	30*
Cc1ccc(-c2c[n+](CC(=O)c3ccc(Br)cc3)c3n2CCCCC3)cc1	10µM*	28	?	-5%	10
CCOc1ccc(NC(=O)C/C(C)=N/NC(=O)c2cnccn2)cc1	/	32*	/	112%	22*
SMILES	Marburg entry inh	Shiga inhibitor	Lassa entry inh	AMA1 RON2 block	CHX counter
CCCCOc1ccc(CCN)cc1Cl	?	20	6%	-29%	34*
O=c1oc2c(O)c(O)cc3c(=O)oc4c(O)c(O)cc1c4c23	4.1µM*	-6	?	0.79µM*	-2
O=C(C[C@@H]1CC[C@H](NC(=O)Cc2ccccn2)[C@@H](CO)O1)NCCc1ccccc1	/	/	/	14%	/
Cc1cc(NC(=O)COC(=O)C2CCN(S(=O)(=O)c3ccccc3)CC2)c([N+](=O)[O-])cc1C	-4%	-16	-2%	-22%	-1
COc1cccc(-n2c(CCn3nc(C)c([N+](=O)[O-])c3C)n[nH]c2=S)c1	0%	-3	-3%	13%	10
CCCCC(CC)c1nnc(NC(=O)c2cccs2)s1 (stereo not given)	/	15	/	45%	1
O=C(CSc1ccccc1)NCC1(N2CCCCC2)CCCCC1	?	/	2%	-12%	/
COC(=O)C(C(=O)OC)C(CC(=O)c1ccc(C)cc1)c1cc(OC)c(OC)c(OC)c1 (stereo not given)	/	2	/	-6%	-3
Clc1nc(-c2cccnc2)nc2scc(-c3ccccc3)c12	-3%	40*	-1%	9%	29*
c1ccc(OCCOCCSc2ncccn2)cc1	1%	45	-6%	3%	20*
CC(=O)Nc1nnc(SCC(=O)c2ccc3c(c2)Cc2ccccc2-3)s1	?	-3	?	-15%	-1
COc1ccc(NC(c2ccc(F)cc2)c2nnc(-c3ccccc3Cl)o2)cc1Cl (stereo not given)	-18%[46.1 µM]	/	-25%[46.1 µM]	/	/
CC(=NNC(=O)c1cccc(S(=O)(=O)N2CCOCC2)c1)c1ccc(Cl)cc1	?	/	-17%[46.1 µM]	69%	/
CCCC(O)(c1ccc(OC)cc1)C(CN1CCOCC1)c1ccc(Cl)cc1 (stereo not given)	/	1	/	-3%	-4
O=C(CSc1n[nH]c(-c2ccccc2)n1)N1CCCC1	28%[46.1 µM]	65*	9%[46.1 µM]	1%	16
Cc1cc(C(=O)COC(=O)c2ccc[nH]c2=O)c(C)n1-c1ccc(F)cc1	?	76*	-13%	-1%	39*
CC(C)(C)c1csc(NC(=O)c2ccc(Br)o2)n1	/	99*	/	-5%	47*
COc1ccc(OC)c(CNc2nc3ccccc3n2CCN2CCCCC2)c1	?	-7	-11%	-7%	-4
N#C/C(=N\Nc1cccc(F)c1)C(=O)C1CC1	/	14	/	-3%	2
Nc1nc2nccc(-c3ccc(Cl)cc3)n2n1	3%[46.1 µM]	42*	25%	3%	44*
O=C(c1ccccc1Cl)N1CCc2ccccc2C1	20%	17	1%	1%	9
CCOc1ccccc1NC(=O)C1COc2ccccc2O1 (stereo not given)	/	22	/	69%	9
CCOC(=O)c1cn(CC(=O)Nc2ccc(OC)cc2OC)nn1	7%[46.1 µM]	-14	20%[46.1 µM]	6%	-4
Cc1nc(NC(=O)c2cccc(-c3cc4ccccc4oc3=O)c2)ccc1Br	?	31	-1%	2%	2
CN(c1ccc(OCC(=O)Nc2ccccc2C(=O)O)cc1)S(=O)(=O)c1ccc(Cl)cc1	3.5µM*	/	3.2µM*	8%	/
COc1ccc(Cl)cc1CNC[C@H]1O[C@@H](n2cnc3c(=O)[nH]c(N)nc32)[C@H](O)[C@@H]1O	/	/	/	5%	/
O=C(NC1CC1)c1ccc2sc([C@H]3C[C@H](O)[C@@H](CO)O3)nc2c1	/	/	/	0%	/
CN(C)CCN(C(=O)c1ccc2c(c1)CCCC2)c1nc2c(F)cccc2s1	-7%	62	-7%	-20%	56*
